From PubChem BioAssay (NCI)
Compounds without any hit were thinned out: in the full panel of roughly 83,000, 20% have a hit.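 How to read the values: 0–100, growth inhibition (40 = 60% inhibited); 0, no net growth; -100 to 0, cell death (-40 = 40% of starting cells died; -100 = all dead).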 Calls of active or inactive are those of the source. The calls were made as follows: active = growth percent below 10; inactive = the rest.

These compounds were tested on MDA-MB-468 breast (assay: NCI-60 one-dose screen, 48 h (100 = growth as untreated, 0 = no growth, -100 = all killed)). Conditions: 10 µM unless noted.
`CCC(/C=C\C(C)=O)CC` was tested, and the growth was 102% (inactive).
With `COc1ccc(C(=S)N2CCN(c3ccc(Cl)cc3)CC2)cc1` the growth was 102% (inactive).
`O=CN1N=C(c2cccc(Nc3ccnc4cc(Cl)ccc34)c2)CC1c1ccc(Cl)cc1` (centres undefined) was tested, and the growth was -4.05% (active).
With `Cc1cc(C(=O)O)c(C)n1-c1cccc(C(=O)O)c1` the growth was 70.1% (inactive).
`C[N+]1(CCC[N+]2(C)C[C@@H]3[C@H](C2)[C@@H]2C=C[C@H]3C2)CCOCC1` (some centres undefined) was tested, and the growth was 108% (inactive).
For `COC(=O)c1c2c(c(C)[n+]([O-])c1C)C(=O)C(NCc1ccc(F)c(Cl)c1)=CC2=O`, the growth was -18% (active).
For `CCOC(=O)c1ccccc1-c1c2ccc(=[N+](C)C)cc-2oc2cc(N(C)C)ccc12`, the growth was -17.9% (active).
With `C#C[C@]1(O)CC[C@H]2[C@@H]3CC=C4c5nc(Nc6ncccn6)sc5CC[C@]4(C)[C@H]3CC[C@@]21C` the growth was 75.5% (inactive).
For `COc1ccc(C2CC(c3cccc(Nc4ccncc4)c3)=NN2c2ccc(Cl)cc2)cc1` (centres undefined), the growth was 45.3% (inactive).
For `C=C1C(=O)O[C@H]2[C@H]1CC/C(COC(=O)CCCCCC(=O)OC/C1=C/CC[C@@]3(C)O[C@H]3[C@H]3OC(=O)C(=C)[C@@H]3CC1)=C\CC[C@@]1(C)O[C@@H]21`, the growth was -33.4% (active).
With `C=C(C)COC(=O)c1ccccc1C(=O)OCC1(C)CO1` (centres undefined) the growth was 108% (inactive).
For `CC1(C)COC(=S)N1`, the growth was 99.5% (inactive).
For `O=C(/C=C/c1ccc(Cl)cc1)c1ccc(Cl)cc1`, the growth was 88.3% (inactive).
For `Cc1ccc(C(=O)C2=Cc3cc4ccccc4n3Cc3cnnn32)cc1`, the growth was 100% (inactive).
